# Shown are actives, neighbours in structure and some others; about 0.87% of the full set was active somewhere.
# TLR4-MyD88 BLA: inhibitors of TLR4-MyD88 association in cells, primary screen, cell-based, HeLa CL3-4, BLA complementation, FRET ratio; 200,000 compounds, 0.18% hits; HeLa CL3-4 TLR4/MyD88 BLA complementation; inhibition, % at 8.4 µM; in the data active = inhibition above about 25%
# NOD2-RIPK2 inh: NOD2-RIPK2 binding disruptors in cells, primary screen, fluorescence, CHO cells, BLA complementation; CCF4 ratio; AID 624267, 2012; Receptor-interacting serine/threonine-protein kinase 2 (Homo sapiens), O43353; inhibition, % at 4.98 µM; 360,000 compounds, 0.38% hits; in the data active = inhibition above about 21%
# TLR9-MyD88 inh: inhibitors of TLR9-MyD88 association in cells, primary screen, cell-based, CHO, BLA complementation, fluorescence. Toll-like receptor 9 (Homo sapiens) + Myeloid differentiation primary response protein …. CCF4 FRET ratio. inhibition, % at 4.98 µM. 340,000 compounds, 0.21% hits. AID 504734, 2011;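 active = inhibition above the mean over all tested compounds plus 3 SD, cut at about 21% in these data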
# IDE act: human IDE activators in live cells, primary screen, fluorescence polarization, HEK cells, FAbeta-B substrate; FAbeta-B cleavage; 0% vehicle, 100% cell-free pure enzyme wells; 340,000 compounds, 0.073% hits; Insulin-degrading enzyme (Homo sapiens), P14735; activation, % at 5.96 µM;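 active = activation above the mean of all tested compounds plus 3 SD, set per screening campaign, cut at about 17% in these data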
# Target sequence (P14735 whole entry, looked up): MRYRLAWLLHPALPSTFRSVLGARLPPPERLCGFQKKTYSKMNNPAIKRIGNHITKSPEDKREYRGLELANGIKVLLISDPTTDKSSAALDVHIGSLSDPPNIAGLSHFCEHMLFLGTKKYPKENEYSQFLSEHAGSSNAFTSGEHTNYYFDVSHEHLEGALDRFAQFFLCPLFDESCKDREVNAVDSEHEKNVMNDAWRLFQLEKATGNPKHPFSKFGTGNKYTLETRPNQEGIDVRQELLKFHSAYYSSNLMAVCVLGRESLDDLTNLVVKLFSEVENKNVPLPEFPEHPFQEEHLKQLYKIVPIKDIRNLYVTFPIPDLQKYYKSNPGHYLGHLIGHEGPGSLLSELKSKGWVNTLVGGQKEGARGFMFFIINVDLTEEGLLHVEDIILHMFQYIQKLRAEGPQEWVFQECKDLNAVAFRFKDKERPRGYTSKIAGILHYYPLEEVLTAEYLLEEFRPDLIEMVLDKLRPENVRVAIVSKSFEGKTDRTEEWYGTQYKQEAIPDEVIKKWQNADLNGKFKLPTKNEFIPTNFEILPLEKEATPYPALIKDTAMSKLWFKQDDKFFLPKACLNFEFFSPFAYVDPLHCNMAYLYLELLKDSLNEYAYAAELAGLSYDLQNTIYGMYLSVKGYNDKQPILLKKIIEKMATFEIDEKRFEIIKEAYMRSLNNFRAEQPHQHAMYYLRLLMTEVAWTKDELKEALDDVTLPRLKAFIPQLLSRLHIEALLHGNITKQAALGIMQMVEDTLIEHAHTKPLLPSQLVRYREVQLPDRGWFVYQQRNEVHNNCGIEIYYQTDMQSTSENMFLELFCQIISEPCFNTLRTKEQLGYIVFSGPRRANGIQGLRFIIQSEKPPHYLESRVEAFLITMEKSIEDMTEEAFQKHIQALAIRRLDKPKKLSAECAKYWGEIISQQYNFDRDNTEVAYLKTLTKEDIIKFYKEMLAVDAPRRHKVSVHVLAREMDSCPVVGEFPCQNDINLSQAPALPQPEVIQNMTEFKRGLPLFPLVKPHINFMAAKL
# IDE cell inh: human IDE inhibitors in live cells, primary screen, fluorescence polarization, HEK cells, FAbetaB substrate; 320,000 compounds, 0.41% hits; inhibition, % at 5.59 µM; FAbetaB cleavage;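 active = percent inhibition above the average of all tested compounds plus 3 SD, set per screening campaign, cut at about 16% in these data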;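 also: IDE supplied by intact live HEK cells; FP after avidin binding of uncleaved biotin substrate so inhibition keeps polarization high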
# IDE cell inh cf: human IDE inhibitors in live cells, confirmation, fluorescence polarization, HEK cells, FAbetaB substrate; FAbetaB cleavage; 1,200 compounds, 51% hits; shares compounds with IDE cell inh; inhibition, % at 5.59 µM;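 active = mean inhibition across triplicate wells above the cutoff set by the earlier primary insulin-degrading enzyme screen, cut at about 16% in these data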
# HEK cytotox: cytotoxicity in HEK cells, cytotoxicity control for IDE inhibitor project, cell-based, luminescence; shares compounds with IDE cell inh; HEK293 cytotoxicity, ATP luminescence; inhibition, % at 5.59 µM; 1,200 compounds, 28% hits; AID 449730, 2010; in the data active = inhibition above about 22%
# TLR9-MyD88 cf: TLR9-MyD88 association inhibitors, retest, confirmation, cell-based, CHO, BLA complementation, fluorescence, triplicate; shares compounds with TLR9-MyD88 inh; CCF4 FRET ratio; inhibition, % at 4.98 µM; 680 compounds, 51% hits;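 active = mean inhibition across three repeats above about 21% taken from the earlier screen, limit read from the data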;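 also: blue over green emission ratio reports constitutive TLR9 MyD88 association via BLA complementation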
# BLA counter-1: beta-lactamase reporter inhibitors in CHO cells, artefact control for TLR9-MyD88 binding inhibitor project, cell-based, fluorescence; 680 compounds, 7% hits; CHO-BLA cells, CCF4 FRET ratio, BLA reporter; inhibition, % at 4.98 µM; shares compounds with TLR9-MyD88 inh;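 active = mean inhibition above a 50% cutoff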;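 also: counterscreen of TLR9-MyD88 hits on CMV-driven BLA in CHO-K1 cells; higher means less blue over green ratio so more BLA blockade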
# TLR9 CHO cytotox: CHO cell viability loss – luminescence, single concentration, cytotoxicity control for TLR9-MyD88 binding inhibitor project; TLR9-MyD88 CHO cells cytotoxicity; inhibition, % at 4.98 µM; shares compounds with TLR9-MyD88 inh; AID 588336, 2011; 680 compounds, 39% hits; in the data active = inhibition above about 11%
# NOD2 RIPK2 conf: NOD2-RIPK2 binding disruptors, retest, confirmation, fluorescence, CHO cells, BLA complementation, triplicate. inhibition, % at 4.98 µM. 1,200 compounds, 70% hits. CCF4 FRET. shares compounds with NOD2-RIPK2 inh;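 active = mean inhibition across replicates above a set limit taken from the earlier primary screen, cut at about 21% in these data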
# BLA counter-2: NOD2-RIPK2 counterscreen BLA reporter activity. 1,200 compounds, 57% hits. CHO BLA reporter, CCF4 FRET ratio. shares compounds with NOD2-RIPK2 inh. inhibition, % at 4.98 µM;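 active = mean inhibition above the low-control mean inhibition plus three low-control SD, cut at about 11% in these data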
# Hits are given with their value; n = inactive; x = no result given.
SMILES,TLR4-MyD88 BLA,NOD2-RIPK2 inh,TLR9-MyD88 inh,IDE act,IDE cell inh,IDE cell inh cf,HEK cytotox,NOD2 RIPK2 conf,BLA counter-2,others
Cc1cccc(N2C(=O)c3cccc4c(N)ccc(c34)C2=O)c1,x,35,32,n,73,96,n,37,44,TLR9-MyD88 cf=n;BLA counter-1=n;TLR9 CHO cytotox=n
Cc1ccc(-c2ccccc2NC(=O)CCl)o1,n,n,n,n,n,x,x,x,x,
N#C/C(=C\c1ccc(Sc2ccc(Cl)cc2)o1)c1nc2ccccc2[nH]1,n,34,34,n,n,x,x,39,43,TLR9-MyD88 cf=n;BLA counter-1=n;TLR9 CHO cytotox=n
COc1ccc(Br)cc1CNC(=O)Cn1nc(C)n2cccc2c1=O,x,n,n,n,n,x,x,x,x,
CCN(CC)c1ccc(/C=C/C(=O)C2C(=O)C=C(C)OC2=O)cc1 (configuration not stated),n,23,21,n,64,95,n,28,47,TLR9-MyD88 cf=36;BLA counter-1=n;TLR9 CHO cytotox=11
COc1ccc(N(CC(C)C)S(=O)(=O)c2nnc(NC(=O)CC(C)C)s2)cc1,x,n,n,n,x,x,x,x,x,
Cc1ccccc1Nc1cccc2nonc12,n,41,46,n,n,x,x,53,57,TLR9-MyD88 cf=22;BLA counter-1=n;TLR9 CHO cytotox=n
COc1cc(/C=C2\Oc3cc(O)ccc3C2=O)ccc1O,x,44,31,n,62,143,n,43,47,TLR9-MyD88 cf=n;BLA counter-1=n;TLR9 CHO cytotox=n
O=C(Cc1ccc(Cl)cc1)NCCCNC(=O)c1cccnc1,x,n,n,n,n,x,x,x,x,
Cc1nnc(N(C)C(=O)c2ccncc2)s1,n,n,n,n,n,x,x,x,x,
COc1cccc(CNC(=O)CCC2CCCN(C(=O)CCn3cncn3)C2)c1 (configuration not stated),n,n,n,n,n,x,x,x,x,
COc1cccc(CC(=O)NNC(=O)CN(C)S(=O)(=O)c2ccc(C)cc2)c1,x,n,n,n,n,x,x,x,x,
Cc1ccc(CNC(=O)c2cccc3c2C(=O)c2ccc(N4CCCCC4)cc2S3(=O)=O)cc1,x,27,25,n,n,x,x,31,33,TLR9-MyD88 cf=n;BLA counter-1=n;TLR9 CHO cytotox=n
ClC(Cl)(c1nnnn1-c1ccccc1)c1nnnn1-c1ccccc1,n,42,n,n,60,n,121,42,n,
O=C(NC1CCCC1)C(c1ccncc1)N(C(=O)c1csnn1)C1CCCC1 (configuration not stated),n,n,n,n,n,x,x,x,x,
COc1cc(/C=C/c2ccc(O)cc2)cc(OC)c1,x,n,n,n,n,x,x,x,x,
CC(O)CN(CC(C)O)c1ccc2c(c1)Cc1cc([N+](=O)[O-])ccc1-2 (configuration not stated),x,60,53,n,x,x,x,22,70,TLR9-MyD88 cf=44;BLA counter-1=n;TLR9 CHO cytotox=n
